In PubChem BioAssay AID485364 (National Center for Advancing Translational Sciences (NCATS), 2010):
Hit rate of the full screen: of about 360,000 compounds, about 11,000 (3.1%) were called active. Where a call stands in place of a potency, no number is given. Inconclusive results (about 4%) are left out. Calls come from the whole dose curve; as a rule, active = well fitted inhibition curve with a large enough effect; inconclusive = small, poorly fitted or top-dose-only effect; inactive = no such curve, though single readings can be large or run the other way. The sample as a whole holds a higher share of actives than the screen did.

Each molecule was assayed against Schistosoma mansoni thioredoxin glutathione reductase (TGR) (UniProt Q962Y6) (assay: qHTS Assay for the Inhibitors of Schistosoma Mansoni Peroxiredoxins). Conditions: purified TGR, DTNB reduction, TNB absorbance 405 nm; series mostly up to 114 µM.
How it was run: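 First, TGR (20 nM dispensed) and NADPH were mixed with compound. Second, a 15 min room-temperature incubation followed. Third, further NADPH and then DTNB were added to start the reaction. Finally, TNB absorbance was monitored kinetically.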
Note: nearly all actives have a fitted effect of over 60% in size.
Potency is the fitted concentration of half-maximal effect.

Row | SMILES | Potency
1 | CCOc1ccc(OCC)c(NS(=O)(=O)c2ccc3[nH]c(=O)ccc3c2)c1 | inactive
2 | CCOc1ccc2[nH]c(=O)c(CN(Cc3nnnn3Cc3ccccc3)CC3CCCO3)cc2c1 (stereo unspecified) | inactive
3 | Cn1c(=O)n(Cc2c(F)cccc2Cl)c(=O)c2c1nc1n2CCN1c1ccc(F)cc1 | inactive
4 | O=C(NCC(c1ccco1)N1CCc2ccccc21)c1cccc(F)c1 (stereo unspecified) | inactive
5 | Cc1ccccc1OCCSc1nc2ccc(NC(=O)c3ccco3)cc2s1 | inactive
6 | N#C/C(=C\c1cccc(F)c1)c1nc(-c2cc3c(ccc4ccccc43)oc2=O)cs1 | inactive
7 | CC(C)c1ccc(NC(=O)c2cc(S(=O)(=O)N3CCc4ccccc4C3)ccc2F)cc1 | inactive
8 | COCCN(Cc1ccco1)C(=O)Cn1ncc2c([nH]c3ccccc32)c1=O | inactive
9 | CN(C)C(CNC(=O)c1cccc(S(=O)(=O)Nc2ccc(Br)cc2)c1)c1ccco1 (stereo unspecified) | 35.5 µM (active)
10 | CN(C)C(CNC(=O)c1ccc(S(=O)(=O)NCc2ccco2)cc1)c1ccccc1 (stereo unspecified) | inactive
11 | Cc1ccc(C(C(=O)NCc2ccco2)N(CC2CCCO2)C(=O)Cn2nnc3ccccc32)cc1 (stereo unspecified) | inactive
12 | O=C(NCC(c1cccnc1)N1CCc2ccccc21)c1cccc(C(F)(F)F)c1 (stereo unspecified) | inactive
13 | Clc1ccccc1CSc1nnc(-c2ccco2)c(-c2ccco2)n1 | 7.94 µM (active)
14 | Cc1ccc(NNC(=O)C2CCC2)cc1C | 56.2 µM (active)
15 | CCOC(=O)C1CCCN(C(=O)c2cccc(S(=O)(=O)N3CCOCC3)c2)C1 (stereo unspecified) | inactive
16 | COc1ccc(CCNCc2c(C(=O)O)c(C)n(Cc3cccc(C)c3)c2C)cc1OC | inactive
17 | CC[C@]1(c2ccccc2OC)C(=O)N(C(=O)OC)N1C(=O)OC | 31.6 µM (active)
18 | COc1ccc(-c2cc(C(F)(F)F)n3nc(-c4ccccc4)cc3n2)cc1OC | inactive
19 | COc1cccc(N2CCN(S(=O)(=O)c3ccc4c(c3)CCCN4C(C)=O)CC2)c1 | inactive
20 | O=C(CSc1nnc(-c2cccs2)n1Cc1ccco1)c1ccc2c(c1)OCO2 | inactive
21 | Cc1cc(C)c2c(=O)[nH]c(SCC(=O)Nc3ccc(Br)cc3)nc2n1 | inactive

Row | SMILES | Potency
22 | COC(=O)C1=C(c2ccccc2)c2ccccc2S(=O)(=O)N1CC(=O)Nc1ccccc1C(F)(F)F | inactive
23 | COc1ccc(C(=O)NC2CCCc3c2cnn3-c2cccc(C)c2C)c(OC)n1 (stereo unspecified) | inactive
24 | C=CCn1c(=S)[nH]c2scc(-c3ccco3)c2c1=O | 8.91 µM (active)
25 | O=C(C1COc2ccccc2O1)N(Cc1cccnc1)c1nc2c(F)cc(F)cc2s1 (stereo unspecified) | inactive
26 | COc1ccc(-c2csc(NC3OC(=O)c4ccccc43)n2)cc1 (stereo unspecified) | 5.62 µM (active)
27 | CCOC(=O)c1cccc(NS(=O)(=O)c2cc(-c3cnc(C)o3)ccc2OC)c1 | inactive
28 | CCOC(=O)C1CCCN(C(=O)c2ccc(-n3ccc4ccccc43)s2)C1 (stereo unspecified) | inactive
29 | CCc1ccccc1N1CC(c2nc3ccccc3n2CCCCOc2ccccc2)CC1=O (stereo unspecified) | inactive
30 | CCc1ccc(S(=O)(=O)n2ccnc2)cc1 | inactive
31 | O=S(=O)(c1ccccc1)c1nc(-c2ccccc2)oc1NCCCN1CCOCC1 | inactive
32 | Cc1ccc(CC2CC(=O)N(c3cc(C)ccc3C)C2=O)cc1 (stereo unspecified) | inactive
33 | COCC(C)NS(=O)(=O)c1ccc(N2CCCCS2(=O)=O)cc1 (stereo unspecified) | inactive
34 | Cc1cccc(C(C)C)c1NC(=O)C(NS(=O)(=O)c1cccc2nsnc12)c1ccccc1 (stereo unspecified) | inactive
35 | Cc1ccc(-c2nn3c(=O)cc(CN4CCN(C(=O)Nc5cccc(C(F)(F)F)c5)CC4)nc3s2)cc1 | inactive
36 | Cc1cc(N2CCOCC2)nc2ccc(NC(=S)N3CCN(Cc4ccccc4)CC3)cc12 | inactive
37 | Clc1ccccc1CSc1nncn2c1cc1occc12 | inactive
38 | CCN1C(=O)[C@H]2[C@@H](c3ccc(SC4CCCCC4)c(OC)c3)N[C@@](Cc3ccccc3)(C(=O)OC)[C@H]2C1=O | inactive
39 | Cc1ccccc1CN1C(=O)c2ccccc2Sc2ccc(C(=O)NCCCN3CCOCC3)cc21 | inactive
40 | COc1ccc(-c2cn3nc(N4CCC(C(=O)Nc5cccc(C)c5C)CC4)sc3n2)cc1 | inactive
41 | COC(=O)c1cc(NC(=O)CN2CCC(C(N)=O)(N3CCCCC3)CC2)cc(C(=O)OC)c1 | inactive
42 | COc1ccccc1CNC(=O)c1ccc(CS(=O)c2ccccc2Cl)o1 (stereo unspecified) | inactive

Row | SMILES | Potency
43 | O=C(O)CCn1cc(C=C2C(=O)NC(=S)NC2=O)c(-c2cccc(Br)c2)n1 | 31.6 µM (active)
44 | CC1(C)N=C(SCc2ccccc2Cl)c2ccccc2N1 | inactive
45 | O=C(O)CCC(=O)N(Cc1ccco1)c1nc(-c2ccccc2)cs1 | 44.7 µM (active)
46 | CCOc1ccccc1CNC(=O)c1ccc2c(c1)nc1n2CCC(C)C1 (stereo unspecified) | inactive
47 | Cc1ccc(-c2nnc(SCC(=O)NCc3ccccc3)nc2-c2ccc(C)cc2)cc1 | inactive
48 | O=C(NC1CCCCC1)C1c2ccccc2C(=O)N1Cc1ccco1 (stereo unspecified) | 39.8 µM (active)
49 | Cc1cc(S(=O)(=O)Nc2ccc(C(=O)NCC(c3ccco3)N3CCCC3)cc2)ccc1F (stereo unspecified) | inactive
50 | O=C(Nc1nonc1-c1ccc(Cl)cc1)c1ccco1 | inactive
51 | Cc1ccccc1OCc1nc2c3cnn(-c4ccccc4F)c3ncn2n1 | inactive
52 | Cc1ccc(S(=O)(=O)N2CCCC2C(=O)NCc2ccco2)cc1 (stereo unspecified) | 50.1 µM (active)
53 | CCC1(C)CC(=O)c2c(ccc3oc(C(=O)Nc4ccc(C(C)=O)cc4)c(C)c23)O1 (stereo unspecified) | inactive
54 | CCC1CCCCN1C(=O)Nc1cccc(NC(=O)N2CCCCC2CC)c1 (stereo unspecified) | 39.8 µM (active)
55 | O=C(CCSCc1ccccc1F)N1CCN(c2ccc(Cl)cc2)CC1 | inactive
56 | O=C(c1ccc2c(c1)N(Cc1ccccc1)C(=O)c1ccccc1S2(=O)=O)N1CCCC1 | inactive
57 | Cn1sc(=O)c2cc(S(=O)(=O)NC3CC3)ccc21 | 1.58 µM (active)
58 | CC(C)CC(NS(=O)(=O)c1ccc2c(c1)oc(=O)n2C)C(=O)NCc1ccccc1Cl (stereo unspecified) | inactive
59 | Cc1ccc2nc(COc3ccc(NC(=O)COc4ccccc4F)cc3)cc(=O)n2c1 | inactive
60 | Cc1cccc(OCCCC(=O)Nc2sc3c(c2C(N)=O)CCC(C)C3)c1 (stereo unspecified) | inactive
61 | Cc1cccc(NC(=O)N2CCN(C)c3ncccc32)c1C | inactive
